Laboratory results from publication PMC5700166.
Numbering of substitutions follows the chain as printed.

Experiments:
Experiment in all cases: protein-binding microarray (PBM); PBM: ~300 nM protein, 6 mM HEPES pH 7.8, 80 mM KCl, 0.5 mM EDTA, 0.5 mM EGTA, 6% glycerol, 35 ng/ul poly-dIdC, 1% milk, 1 h, room temperature; Ap Aiptasia and Nv Nematostella (sea anemones) / Co Capsaspora / Aq Amphimedon (sponge) / Dm Drosophila / Hu human; RHD is the Rel homology domain; high values mean tight binding
Conditions in all cases: dsDNA, one strand shown
GST-Ap-NF-kB RHD = biological target: T1, GST-Ap-NF-kB RHD (Exaiptasia pallida (Aiptasia), UniProt A0A913YAJ5 2-422)
T1 sequence: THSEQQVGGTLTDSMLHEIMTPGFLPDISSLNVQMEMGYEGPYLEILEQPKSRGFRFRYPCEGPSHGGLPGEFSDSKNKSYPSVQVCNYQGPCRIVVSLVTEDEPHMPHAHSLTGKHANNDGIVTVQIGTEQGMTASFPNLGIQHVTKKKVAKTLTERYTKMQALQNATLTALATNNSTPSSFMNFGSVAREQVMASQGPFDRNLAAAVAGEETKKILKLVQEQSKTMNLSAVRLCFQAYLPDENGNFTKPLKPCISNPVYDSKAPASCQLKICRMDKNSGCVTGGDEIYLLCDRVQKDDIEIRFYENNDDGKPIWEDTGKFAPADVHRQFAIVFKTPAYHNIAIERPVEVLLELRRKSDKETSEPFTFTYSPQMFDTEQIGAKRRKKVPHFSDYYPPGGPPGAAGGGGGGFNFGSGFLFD

[1] = biological target: T2, GST-Nv-NF-kB (Cys allele) (Nematostella vectensis, UniProt E5G601 2-411)
T2 sequence: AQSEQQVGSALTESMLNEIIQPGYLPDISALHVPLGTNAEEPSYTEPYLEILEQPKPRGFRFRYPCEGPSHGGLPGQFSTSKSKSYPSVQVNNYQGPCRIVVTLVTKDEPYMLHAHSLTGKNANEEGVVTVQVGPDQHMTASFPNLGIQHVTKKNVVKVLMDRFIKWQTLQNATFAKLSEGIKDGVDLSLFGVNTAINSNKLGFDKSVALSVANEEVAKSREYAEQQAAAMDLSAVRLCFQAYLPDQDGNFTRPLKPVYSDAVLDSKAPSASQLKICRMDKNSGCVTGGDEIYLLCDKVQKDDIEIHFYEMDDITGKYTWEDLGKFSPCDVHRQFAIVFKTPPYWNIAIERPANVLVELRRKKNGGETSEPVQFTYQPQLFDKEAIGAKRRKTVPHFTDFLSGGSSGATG

[2] = biological target: T3, GST-Nv-NF-kB (Ser allele) (Nematostella vectensis, UniProt A7UNT2 2-411)
T3 sequence: T2 sequence with Q21R, C66S, S207N, E215Q, V217A, E225K, A268E, D399E

GST-Co-NF-kB = biological target: T4, GST-Co-NF-kB (Capsaspora owczarzaki, UniProt F1ARL5 200-546)
T4 sequence: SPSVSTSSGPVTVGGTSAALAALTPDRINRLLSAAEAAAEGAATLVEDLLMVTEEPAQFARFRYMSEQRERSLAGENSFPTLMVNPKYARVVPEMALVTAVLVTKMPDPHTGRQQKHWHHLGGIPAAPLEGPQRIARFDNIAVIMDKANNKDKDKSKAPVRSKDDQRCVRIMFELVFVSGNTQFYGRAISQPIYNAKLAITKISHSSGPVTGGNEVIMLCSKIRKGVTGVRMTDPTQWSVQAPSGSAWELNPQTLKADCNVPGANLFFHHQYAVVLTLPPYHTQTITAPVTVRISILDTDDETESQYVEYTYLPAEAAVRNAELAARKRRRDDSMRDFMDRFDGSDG

GST-Dm-Relish = biological target: T5, GST-Dm-Relish (Drosophila melanogaster, UniProt Q94527 99-473)
T5 sequence: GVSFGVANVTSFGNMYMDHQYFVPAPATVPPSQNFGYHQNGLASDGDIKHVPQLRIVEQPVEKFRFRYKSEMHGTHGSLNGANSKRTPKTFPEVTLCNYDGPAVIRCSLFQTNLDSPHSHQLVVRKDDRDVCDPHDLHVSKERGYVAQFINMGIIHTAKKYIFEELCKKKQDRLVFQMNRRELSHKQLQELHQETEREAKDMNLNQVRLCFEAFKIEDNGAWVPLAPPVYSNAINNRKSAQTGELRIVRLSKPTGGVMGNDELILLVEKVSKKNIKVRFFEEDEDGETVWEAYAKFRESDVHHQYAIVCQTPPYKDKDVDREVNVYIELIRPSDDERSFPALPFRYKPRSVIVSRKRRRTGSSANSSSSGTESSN

GST-Aq-NF-kB = biological target: T6, GST-Aq-NF-kB (Amphimedon queenslandica, UniProt A9Y5G7 2-389)
T6 sequence: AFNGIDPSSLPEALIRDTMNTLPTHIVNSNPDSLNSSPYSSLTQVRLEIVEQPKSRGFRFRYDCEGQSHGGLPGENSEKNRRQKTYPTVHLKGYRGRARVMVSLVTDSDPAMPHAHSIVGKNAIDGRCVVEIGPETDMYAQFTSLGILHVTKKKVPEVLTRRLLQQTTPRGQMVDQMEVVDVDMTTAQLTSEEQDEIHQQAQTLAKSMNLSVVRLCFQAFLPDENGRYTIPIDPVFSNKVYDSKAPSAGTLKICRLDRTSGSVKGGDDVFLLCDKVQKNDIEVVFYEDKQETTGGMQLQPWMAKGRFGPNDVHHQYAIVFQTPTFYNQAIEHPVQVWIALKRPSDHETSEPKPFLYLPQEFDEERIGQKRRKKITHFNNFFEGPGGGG

GST-Hu-p50 = GST-Hu-p50 (Homo sapiens, UniProt P19838 7-356)
GST-Hu-p50, sequence (P19838 7-356): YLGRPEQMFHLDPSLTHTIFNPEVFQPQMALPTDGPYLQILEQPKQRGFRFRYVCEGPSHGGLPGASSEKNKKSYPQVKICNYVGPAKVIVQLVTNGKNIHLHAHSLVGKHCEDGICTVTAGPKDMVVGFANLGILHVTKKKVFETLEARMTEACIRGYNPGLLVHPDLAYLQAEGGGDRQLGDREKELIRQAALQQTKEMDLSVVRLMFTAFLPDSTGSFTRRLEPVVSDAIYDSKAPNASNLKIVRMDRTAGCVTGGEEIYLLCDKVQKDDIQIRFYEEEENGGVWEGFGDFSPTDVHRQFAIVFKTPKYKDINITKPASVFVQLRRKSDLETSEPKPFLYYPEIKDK

Sequence | binding signal (GST-Ap-NF-kB RHD) [z-score] | binding signal [1] [z-score] | binding signal [2] [z-score] | binding signal (GST-Co-NF-kB) [z-score] | binding signal (GST-Dm-Relish) [z-score] | binding signal (GST-Aq-NF-kB) [z-score] | binding signal (GST-Hu-p50) [z-score]
CCGATTAACATCAAAAATTCCCGTGATGTTAATCGGGTCTTGATTCGCTTGACGCTGCTG | 5.97 | 8.78 | 8.06 | 6.08 | 7.67 | 7.49 | 5.55
CCGATTAACATCAGGGGAAGACCTGATGTTAATCGGGTCTTGATTCGCTTGACGCTGCTG | 5.91 | 7.98 | 6.51 | 5.23 | 8.75 | 7.72 | 4.98
CCGATTAACATCAGGGAATTTAATGATGTTAATCGGGTCTTGATTCGCTTGACGCTGCTG | 3.7 | 6.07 | 6.59 | 4.07 | 4.24 | 5.09 | 4.45
CCGATTAACATCAGATTTTCCCATGATGTTAATCGGGTCTTGATTCGCTTGACGCTGCTG | 3.85 | 5.14 | 6.26 | 5 | 1.26 | 4.25 | 3.82
CCGATTAACATCAAATTTTCCCCTGATGTTAATCGGGTCTTGATTCGCTTGACGCTGCTG | 7.95 | 9.83 | 12.2 | 11.6 | 5.18 | 7.36 | 6.86
CCGATTAACATCAATTTTCCCCCTGATGTTAATCGGGTCTTGATTCGCTTGACGCTGCTG | 7.68 | 8.57 | 11.2 | 12 | 4.81 | 6.79 | 7.47
CCGATTAACATCAAGTCTCCCCCTGATGTTAATCGGGTCTTGATTCGCTTGACGCTGCTG | 6.67 | 5.33 | 7.25 | 8.63 | 2.82 | 4.5 | 5.75
CCGATTAACATCAGGGGACTCACTGATGTTAATCGGGTCTTGATTCGCTTGACGCTGCTG | 5.12 | 4.13 | 4.07 | 3.05 | 8.85 | 4.46 | 4.32
CCGATTAACATCACCATTTCCCCTGATGTTAATCGGGTCTTGATTCGCTTGACGCTGCTG | 5.75 | 6.95 | 9.62 | 6.17 | 2.11 | 4.32 | 5.3
CCGATTAACATCAGGGGACCACCTGATGTTAATCGGGTCTTGATTCGCTTGACGCTGCTG | 4.71 | 3.46 | 2.99 | 2.22 | 6.1 | 4.66 | 3.71
CCGATTAACATCAAATGTCCCCCTGATGTTAATCGGGTCTTGATTCGCTTGACGCTGCTG | 6.37 | 5.25 | 5.66 | 7.6 | 5.11 | 5.64 | 4.71
CCGATTAACATCACGGGTTTTCCTGATGTTAATCGGGTCTTGATTCGCTTGACGCTGCTG | 2.91 | 2.73 | 1.9 | 1.18 | 4.43 | 4.99 | 2.29
CCGATTAACATCAGGGGGTTACCTGATGTTAATCGGGTCTTGATTCGCTTGACGCTGCTG | 8.27 | 6.63 | 5.92 | 4.04 | 9.18 | 8.61 | 5.51
CCGATTAACATCAGGGGAAGTCATGATGTTAATCGGGTCTTGATTCGCTTGACGCTGCTG | 5.98 | 7.2 | 7.6 | 4.69 | 6.43 | 6.01 | 5.27
CCGATTAACATCAGCATTCCCCCTGATGTTAATCGGGTCTTGATTCGCTTGACGCTGCTG | 7.2 | 7.59 | 7.61 | 6.59 | 4.53 | 5.57 | 6.18
CCGATTAACATCACCGTCCCCCCTGATGTTAATCGGGTCTTGATTCGCTTGACGCTGCTG | 4.94 | 4.43 | 4.21 | 5.1 | 4.4 | 4.34 | 4.08
CCGATTAACATCAGGGGAACCCCTGATGTTAATCGGGTCTTGATTCGCTTGACGCTGCTG | 12.5 | 11.6 | 11.2 | 6.69 | 10.5 | 10.7 | 7.08
CCGATTAACATCACCTTTTCCCCTGATGTTAATCGGGTCTTGATTCGCTTGACGCTGCTG | 6.24 | 6.89 | 8.88 | 8.71 | 2.77 | 4.69 | 5.94
CCGATTAACATCAGGGGAGAAACTGATGTTAATCGGGTCTTGATTCGCTTGACGCTGCTG | 4.39 | 4.53 | 5.55 | 7.07 | 5.35 | 3.64 | 4.05
CCGATTAACATCAACAATTTCCCTGATGTTAATCGGGTCTTGATTCGCTTGACGCTGCTG | 3.9 | 5.04 | 6.92 | 4.63 | 2.52 | 4.15 | 4.08
CCGATTAACATCAAGTCCCCCCCTGATGTTAATCGGGTCTTGATTCGCTTGACGCTGCTG | 6.57 | 4.81 | 5.16 | 6.94 | 5.61 | 5.07 | 4.23
CCGATTAACATCAGGGGGAATCATGATGTTAATCGGGTCTTGATTCGCTTGACGCTGCTG | 8.02 | 7.33 | 8.26 | 8.51 | 6.2 | 5.7 | 6.66
